Compounds without any hit were thinned out: in the full panel of roughly 83,000, 20% have a hit.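 Each cell line was grown in a 96-well plate and treated with one concentration of compound for 48 hours. Values below 10 were considered active.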 A number with no mark means an inactive call. Calls of active or inactive are those of the source.
How the values were obtained:
Assay in all cases: NCI-60 one-dose screen, 48 h (100 = growth as untreated, 0 = no growth, -100 = all killed)
Details in all cases: 10 µM unless noted
SR leukemia = tested on: SR leukemia
RPMI-8226 leukemia = tested on: RPMI-8226 leukemia
OVCAR-8 ovarian = tested on: OVCAR-8 ovarian
OVCAR-5 ovarian = tested on: OVCAR-5 ovarian
OVCAR-4 ovarian = tested on: OVCAR-4 ovarian
SK-OV-3 ovarian = tested on: SK-OV-3 ovarian
IGROV1 ovarian = tested on: IGROV1 ovarian
OVCAR-3 ovarian = tested on: OVCAR-3 ovarian
HS 578T breast = tested on: HS 578T breast
NCI/ADR-RES ovarian = tested on: NCI/ADR-RES ovarian

SMILES: COc1ccc(-n2nc(C)c3c(Oc4ccc(NC(=O)Nc5c(Cl)cccc5Cl)cc4)ncnc32)cc1
- growth (SR leukemia): 111%
- growth (RPMI-8226 leukemia): 102%
- growth (OVCAR-8 ovarian): 97.4%
- growth (OVCAR-5 ovarian): 112%
- growth (OVCAR-4 ovarian): 99.9%
- growth (SK-OV-3 ovarian): 89%
- growth (IGROV1 ovarian): 101%
- growth (OVCAR-3 ovarian): 112%
- growth (HS 578T breast): 92%
- growth (NCI/ADR-RES ovarian): 102%

SMILES: O=C(Oc1cccnc1)c1ccsc1Nc1ccnc(C(F)(F)F)c1
- growth (SR leukemia): 17.6%
- growth (RPMI-8226 leukemia): 27.6%
- growth (OVCAR-8 ovarian): 84%
- growth (OVCAR-5 ovarian): 102%
- growth (OVCAR-4 ovarian): 60.2%
- growth (SK-OV-3 ovarian): 88.2%
- growth (IGROV1 ovarian): 35.9%
- growth (OVCAR-3 ovarian): 100%
- growth (HS 578T breast): 109%
- growth (NCI/ADR-RES ovarian): 60.4%

SMILES: Brc1ccc(-c2csc(Nc3ccccn3)n2)cc1
- growth (SR leukemia): 68.8%
- growth (RPMI-8226 leukemia): 68%
- growth (OVCAR-8 ovarian): 101%
- growth (OVCAR-5 ovarian): 92.4%
- growth (OVCAR-4 ovarian): 50%
- growth (SK-OV-3 ovarian): 82.7%
- growth (IGROV1 ovarian): 79.4%
- growth (OVCAR-3 ovarian): 82.9%
- growth (HS 578T breast): 114%
- growth (NCI/ADR-RES ovarian): 74%

SMILES: Clc1ccc2c(NCCNc3nc(N4CCOCC4)nc4ccccc34)ccnc2c1
- growth (SR leukemia): -23.5% (active)
- growth (RPMI-8226 leukemia): -37% (active)
- growth (OVCAR-8 ovarian): -25.8% (active)
- growth (OVCAR-5 ovarian): 51.8%
- growth (OVCAR-4 ovarian): 3.78% (active)
- growth (SK-OV-3 ovarian): -37.8% (active)
- growth (IGROV1 ovarian): 48.8%
- growth (OVCAR-3 ovarian): -75% (active)
- growth (HS 578T breast): -13.9% (active)
- growth (NCI/ADR-RES ovarian): 47.9%

SMILES: COc1ccc2[nH]cc(-c3noc(C(=O)c4cn(C)c5ccc(F)cc45)n3)c2c1
- growth (SR leukemia): 89.7%
- growth (RPMI-8226 leukemia): 104%
- growth (OVCAR-8 ovarian): 93.6%
- growth (OVCAR-5 ovarian): 99.9%
- growth (OVCAR-4 ovarian): 95.2%
- growth (SK-OV-3 ovarian): 87.3%
- growth (IGROV1 ovarian): 60.1%
- growth (OVCAR-3 ovarian): 97.5%
- growth (HS 578T breast): 90.9%
- growth (NCI/ADR-RES ovarian): 96%

SMILES: NC(=O)c1cc(Cl)ccc1NC(=O)/C=C/c1ccccc1
- growth (SR leukemia): -34.1% (active)
- growth (RPMI-8226 leukemia): 12.8%
- growth (OVCAR-8 ovarian): 51.2%
- growth (OVCAR-5 ovarian): 54.6%
- growth (OVCAR-4 ovarian): 40.7%
- growth (SK-OV-3 ovarian): 3.73% (active)
- growth (IGROV1 ovarian): 88.6%
- growth (OVCAR-3 ovarian): -30.3% (active)
- growth (HS 578T breast): 7.85% (active)
- growth (NCI/ADR-RES ovarian): 10.8%

SMILES: O=C1c2c(O)cc(O)cc2-c2c(-c3ccc(O)cc3)oc3cc(O)cc1c23
- growth (SR leukemia): 0.6% (active)
- growth (RPMI-8226 leukemia): 41.8%
- growth (OVCAR-8 ovarian): 46.6%
- growth (OVCAR-5 ovarian): 111%
- growth (OVCAR-4 ovarian): 61.5%
- growth (SK-OV-3 ovarian): 15.7%
- growth (IGROV1 ovarian): 52.2%
- growth (OVCAR-3 ovarian): 44%
- growth (HS 578T breast): 32.1%
- growth (NCI/ADR-RES ovarian): 90.4%

SMILES: FC(F)(F)c1nc2c(NCc3ccc(-c4ccccc4)cc3)cccc2[nH]1
- growth (SR leukemia): 7.78% (active)
- growth (RPMI-8226 leukemia): 45%
- growth (OVCAR-8 ovarian): 77.2%
- growth (OVCAR-5 ovarian): 96.1%
- growth (OVCAR-4 ovarian): 88.9%
- growth (SK-OV-3 ovarian): 89.1%
- growth (IGROV1 ovarian): 85.8%
- growth (OVCAR-3 ovarian): 64.9%
- growth (HS 578T breast): 71.7%
- growth (NCI/ADR-RES ovarian): 81%

SMILES: O=C1/C(=C/C(Cl)=C/c2ccccc2)SC(=S)N1CCc1ccc(O)cc1
- growth (SR leukemia): 13.3%
- growth (RPMI-8226 leukemia): 2.88% (active)
- growth (OVCAR-8 ovarian): 16.7%
- growth (OVCAR-5 ovarian): -20.3% (active)
- growth (OVCAR-4 ovarian): 30.7%
- growth (SK-OV-3 ovarian): 34.8%
- growth (IGROV1 ovarian): -36.6% (active)
- growth (OVCAR-3 ovarian): -7.98% (active)
- growth (HS 578T breast): 37.5%
- growth (NCI/ADR-RES ovarian): 9.23% (active)

SMILES: COc1ccc(-c2cc(=O)c3c(OC)c4ccoc4cc3o2)cc1
- growth (SR leukemia): 82.4%
- growth (RPMI-8226 leukemia): 102%
- growth (OVCAR-8 ovarian): 99.2%
- growth (OVCAR-5 ovarian): 93.6%
- growth (OVCAR-4 ovarian): 109%
- growth (SK-OV-3 ovarian): 112%
- growth (IGROV1 ovarian): 113%
- growth (OVCAR-3 ovarian): 106%
- growth (HS 578T breast): 120%
- growth (NCI/ADR-RES ovarian): 96.2%

SMILES: CC1=C(O)C(=O)C(C(C#N)(C#N)C(C#N)C#N)C1 (stereo not given)
- growth (SR leukemia): 99.3%
- growth (RPMI-8226 leukemia): 106%
- growth (OVCAR-8 ovarian): 101%
- growth (OVCAR-5 ovarian): 109%
- growth (OVCAR-4 ovarian): 107%
- growth (SK-OV-3 ovarian): 99%
- growth (IGROV1 ovarian): 102%
- growth (OVCAR-3 ovarian): 94.8%
- growth (HS 578T breast): 98.9%
- growth (NCI/ADR-RES ovarian): 97.7%

SMILES: COC[C@H](C)n1c(C2CCOCC2)nc2cnc3cc(-c4c(C)noc4C)c(OC)cc3c21
- growth (SR leukemia): 33.5%
- growth (RPMI-8226 leukemia): 24%
- growth (OVCAR-8 ovarian): 49.6%
- growth (OVCAR-5 ovarian): 79.9%
- growth (OVCAR-4 ovarian): 54.7%
- growth (SK-OV-3 ovarian): 7.03% (active)
- growth (IGROV1 ovarian): 66.5%
- growth (OVCAR-3 ovarian): 49.8%
- growth (HS 578T breast): 12.6%
- growth (NCI/ADR-RES ovarian): 54.2%

SMILES: CCc1nc(N)nc(N)c1C#CC(C)c1cc(-c2ccnc(C)c2)c2oc(C)nc2c1 (stereo not given)
- growth (SR leukemia): 3.38% (active)
- growth (RPMI-8226 leukemia): 2.39% (active)
- growth (OVCAR-8 ovarian): 18.6%
- growth (OVCAR-5 ovarian): 36.8%
- growth (OVCAR-4 ovarian): 51%
- growth (SK-OV-3 ovarian): 16.8%
- growth (IGROV1 ovarian): 2.77% (active)
- growth (OVCAR-3 ovarian): 17%
- growth (HS 578T breast): 26.4%
- growth (NCI/ADR-RES ovarian): 11.5%

SMILES: C#Cc1cccc(NC(=O)c2ccccc2NC(=O)C=C)c1
- growth (SR leukemia): 101% [8.25 µM]
- growth (RPMI-8226 leukemia): 66.9% [8.25 µM]
- growth (OVCAR-8 ovarian): 91.4% [8.25 µM]
- growth (OVCAR-5 ovarian): 113% [8.25 µM]
- growth (OVCAR-4 ovarian): 100% [8.25 µM]
- growth (SK-OV-3 ovarian): 99.2% [8.25 µM]
- growth (IGROV1 ovarian): 101% [8.25 µM]
- growth (OVCAR-3 ovarian): 104% [8.25 µM]
- growth (HS 578T breast): 89.9% [8.25 µM]
- growth (NCI/ADR-RES ovarian): 103% [8.25 µM]

SMILES: CCCCC[C@H]1C/C=C2/C(=O)C=C[C@@H]2C/C=C\CCCC(=O)O1
- growth (SR leukemia): -3.55% (active)
- growth (RPMI-8226 leukemia): -13.4% (active)
- growth (OVCAR-8 ovarian): 5.97% (active)
- growth (OVCAR-5 ovarian): -9.16% (active)
- growth (OVCAR-4 ovarian): 14.1%
- growth (SK-OV-3 ovarian): -11.6% (active)
- growth (IGROV1 ovarian): -42.8% (active)
- growth (OVCAR-3 ovarian): -58.8% (active)
- growth (HS 578T breast): 23.3%
- growth (NCI/ADR-RES ovarian): 10.3%

SMILES: CC(=O)c1cc2c(N)c(C(=O)Nc3ccccc3)sc2nc1C
- growth (SR leukemia): 51.8%
- growth (RPMI-8226 leukemia): 89%
- growth (OVCAR-8 ovarian): 93.9%
- growth (OVCAR-5 ovarian): 96%
- growth (OVCAR-4 ovarian): 88.9%
- growth (SK-OV-3 ovarian): 28.8%
- growth (IGROV1 ovarian): 83.9%
- growth (OVCAR-3 ovarian): 90%
- growth (HS 578T breast): 69.8%
- growth (NCI/ADR-RES ovarian): 75.9%

SMILES: Cc1cc(N2CCCCC2)nc(NC2CCCC(Nc3ccnc4cc(Cl)ccc34)C2)n1 (stereo not given)
- growth (SR leukemia): -53.5% (active)
- growth (RPMI-8226 leukemia): -52.4% (active)
- growth (OVCAR-8 ovarian): -82.9% (active)
- growth (OVCAR-5 ovarian): 11.2%
- growth (OVCAR-4 ovarian): -38.8% (active)
- growth (SK-OV-3 ovarian): -71.7% (active)
- growth (IGROV1 ovarian): -33% (active)
- growth (OVCAR-3 ovarian): -69% (active)
- growth (HS 578T breast): -48.6% (active)
- growth (NCI/ADR-RES ovarian): -41.8% (active)

SMILES: O=C1c2cccc3cccc(c23)C(=O)N1CCCCCN1CCN(CCCCCOc2ccc(-c3nc4ccc(N5CCOCC5)cc4[nH]3)cc2)CC1
- growth (SR leukemia): -44.1% (active)
- growth (RPMI-8226 leukemia): -59% (active)
- growth (OVCAR-8 ovarian): 10.6%
- growth (OVCAR-5 ovarian): 158%
- growth (OVCAR-4 ovarian): 83.2%
- growth (SK-OV-3 ovarian): 135%
- growth (IGROV1 ovarian): 44.3%
- growth (OVCAR-3 ovarian): 105%
- growth (HS 578T breast): 107%
- growth (NCI/ADR-RES ovarian): 25.9%

SMILES: O=C(N(c1ccccc1)c1ccccc1)n1ccc2nc(Cl)nc(Cl)c21
- growth (SR leukemia): 54.4%
- growth (RPMI-8226 leukemia): 16.1%
- growth (OVCAR-8 ovarian): 63.2%
- growth (OVCAR-5 ovarian): 64.2%
- growth (OVCAR-4 ovarian): 63.3%
- growth (SK-OV-3 ovarian): 49.7%
- growth (IGROV1 ovarian): 68.5%
- growth (OVCAR-3 ovarian): 30%
- growth (HS 578T breast): 42.2%
- growth (NCI/ADR-RES ovarian): 35.8%

SMILES: COc1cc2c(cc1-c1c(C)noc1C)ncc1nc(C3CCCC3)n([C@H](C)COC(F)F)c12
- growth (SR leukemia): 18.7%
- growth (RPMI-8226 leukemia): 14.7%
- growth (OVCAR-8 ovarian): 38.6%
- growth (OVCAR-5 ovarian): 78%
- growth (OVCAR-4 ovarian): 40.9%
- growth (SK-OV-3 ovarian): 7.48% (active)
- growth (IGROV1 ovarian): 42.1%
- growth (OVCAR-3 ovarian): 36.5%
- growth (HS 578T breast): 11%
- growth (NCI/ADR-RES ovarian): 35.5%

SMILES: O=C(O)COc1ccc(Cl)cc1C1CCCCC1
- growth (SR leukemia): 95.4%
- growth (RPMI-8226 leukemia): 102%
- growth (OVCAR-8 ovarian): 103%
- growth (OVCAR-5 ovarian): 107%
- growth (OVCAR-4 ovarian): 109%
- growth (SK-OV-3 ovarian): 107%
- growth (IGROV1 ovarian): 117%
- growth (OVCAR-3 ovarian): 115%
- growth (HS 578T breast): 105%
- growth (NCI/ADR-RES ovarian): 104%
